Assay results as given in PubChem BioAssay AID1259422 (The Scripps Research Institute Molecular Screening Center, 2018).
Where “and” joins values, the source holds several entries; their conditions need not be identical. Identical values can stand only once. The campaign covered roughly 640,000 compounds. About 9,300 (1.5%) were called active. What follows is part of a selection rich in actives, with near analogues and random picks from the rest. Values without a mark were called inactive. No stated cut-off is given here; in the data, active means inhibition above about 32%; inactive means the rest.

Test: TEAD-YAP interaction inhibition, primary screen, TEAD-YAP interaction inhibitor project, luminescence, HEK-TIYL cells (AID 1259422);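 further: 0% = median of test compound wells and 100% = reference inhibitor wells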
Conditions: TEAD-Gal4/YAP UAS-luciferase luminescence, at 9.12 µM, stronger effect = higher value

| Compound | inhibition |
| --- | --- |
| c1cnc(Nc2nc(Nc3ccc(N4CCOCC4)cc3)c3ncn(-c4ccsc4)c3n2)nc1 | 51.1% (active) |
| Cc1cc(-n2c(C)cc(C(=O)COC(=O)c3cc(=O)[nH]c4ccccc34)c2C)no1 | -18.6% |
| CCN1CCN(S(=O)(=O)c2ccc(F)c(C(=O)Nc3cccc(C)c3C)c2)CC1 | 3.75% |
| CCOc1ccc(C2Oc3c(Br)cc(Br)cc3C=C2[N+](=O)[O-])cc1OC (centres undefined) | 86% (active) |
| N=C1C(c2nc3ccccc3s2)=C(O)CN1c1cccc(F)c1 | 31.9% (active) |
| Cc1cc(/C=C2/C(=N)N3C=CSC3=NC2=O)c(C)n1-c1ccccc1F | 86.4% (active) |
| O=C(Cc1ccc([N+](=O)[O-])cc1)Nc1ccccc1Cl | -21.8% |
| CC(=O)Nc1ccc(S(=O)(=O)Nc2ccc(-c3nc4cccnc4s3)cc2)cc1 | 7.3% |
| CCC(C)c1ccc(OCC(=O)NCc2ccco2)cc1 (centres undefined) | -13.8% |
| O=C(Cn1c(SCC(=O)N2CCCC2)nc2ccccc21)NC1CCCC1 | 3.72% |
| CC[C@]1(O)CC2CN(CCc3c([nH]c4ccccc34)[C@@](C(=O)OC)(c3cc4c(cc3OC)N(C=O)[C@H]3[C@@](O)(C(=O)OC)[C@H](OC(C)=O)[C@]5(CC)C=CCN6CC[C@]43[C@@H]65)C2)C1 (some centres undefined) | 50.8% (active) and 57.9% (active) and 55.9% (active) |
| CCN(CC)CCn1c(=S)sc2c(=O)n(-c3ccccc3OC)c(SCc3ccccc3Cl)nc21 | -5.55% |
| O=C(N/N=C/c1ccc(O)c([N+](=O)[O-])c1)c1ccc2c(c1)OCO2 | -20.5% |
| COc1ccc2c(c1)CC(C(=O)Nc1nc3ccc(-c4cn[nH]c4C)cc3s1)CO2 (centres undefined) | 53.5% (active) |
| CC(C(=O)N(C)c1ccccc1)N1C(=O)NC(c2ccccc2)(c2ccccc2)C1=O (centres undefined) | 6.96% |
| O=C(CCc1nnc(-c2ccccc2)o1)NCCc1ccccc1Cl | -37.1% |
| COc1cc(OC)cc(C(=O)Nc2cc(C(=O)Nc3ccc(OC)c(OC)c3)ccc2N2CC3CC(C2)c2cccc(=O)n2C3)c1 (centres undefined) | -0.12% |
| COc1ccc(Cl)cc1C1=N/C(=C\c2coc3ccccc3c2=O)C(=O)O1 | 1.35% |
| Nc1c(Cl)cc(N2C(=O)c3cccc([N+](=O)[O-])c3C2=O)cc1Br | -3.28% |
| COc1ccccc1NC(=O)c1oc2cccnc2c1NC(=O)c1ccc(Cl)cc1 | -6.82% |
| COc1cccc(/C=N/NC(=O)CNc2cccc(C)c2)c1O | 13.4% |
| Cc1occc1C(=O)Nc1cccc(F)c1 | -4.37% |
| CCCn1nnnc1NC(=O)c1ccc(-c2cccc(Cl)c2)o1 | -16.9% |
| O=C(N/N=C/c1c(O)ccc2ccccc12)c1cc([N+](=O)[O-])cc([N+](=O)[O-])c1 | 3.24% |
